The target of experiment [1] is Lysosomal acid glucosylceramidase (Homo sapiens) (UniProt P04062). In words: Glucocerebrosidase-p2 (AID 348; in the data active = potency below about 10 µM; note: potency is the fitted concentration of half-maximal effect). The following applies: purified GBA, blue fluorogenic substrate, 40 min. The procedure, abridged: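 Normal human glucocerebrosidase (0.2 nM) with blue fluorogenic substrate (80 uM final) in citrate/phosphate pH 5.9 with 10mM sodium taurocholate, 0.01% tween-20; 40 min RT, NaOH/glycine stop; fluorescence Ex 365/Em 440; AC50 from a titration from 0.6 nM upwards.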
Chain of Lysosomal acid glucosylceramidase (Homo sapiens) (P04062 whole entry, looked up): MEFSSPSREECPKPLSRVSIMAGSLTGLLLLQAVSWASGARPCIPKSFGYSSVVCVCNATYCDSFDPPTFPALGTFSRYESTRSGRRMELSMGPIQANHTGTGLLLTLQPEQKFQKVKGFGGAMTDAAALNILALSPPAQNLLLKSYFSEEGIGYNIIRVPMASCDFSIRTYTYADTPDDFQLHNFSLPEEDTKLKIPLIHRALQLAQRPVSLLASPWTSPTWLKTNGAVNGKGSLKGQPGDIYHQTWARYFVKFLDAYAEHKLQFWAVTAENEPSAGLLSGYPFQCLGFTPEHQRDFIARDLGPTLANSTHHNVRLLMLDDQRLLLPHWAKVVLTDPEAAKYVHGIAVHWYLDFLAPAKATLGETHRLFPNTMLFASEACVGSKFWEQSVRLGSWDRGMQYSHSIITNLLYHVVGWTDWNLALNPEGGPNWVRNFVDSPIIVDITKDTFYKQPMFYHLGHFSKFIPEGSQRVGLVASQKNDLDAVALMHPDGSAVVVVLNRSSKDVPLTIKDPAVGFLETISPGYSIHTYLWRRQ

Experiment [2] can be described thus: AP1 Signaling Pathway (AID 357).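 Note: ME-180 reporter cells stimulated with EGF at its EC50 level; % is set by controls: 0 for no effect and ±100 for the full control effect.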 The note with it: ME-180 AP-1-bla reporter, EGF-induced, beta-lactamase ratio, 5 h; at 7.69 µM (top of the series) unless noted. The procedure, abridged:
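A ratiometric CCF4 readout (405 nm excitation; 460 and 530 nm emission) quantified AP-1-driven beta-lactamase in ME-180 cells after 5 h with compound and EC50 EGF; AC50 values were derived for activators and inhibitors.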

The target of experiment [3] is Cytochrome P450 1A2 (Homo sapiens) (UniProt P05177). Nature of the experiment: p450-cyp1a2 (AID 410; calls by dose curve;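 note: -100% = full effect of reference inhibitor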). The following applies: recombinant CYP1A2, luciferin-ME demethylation, luminescence; series mostly up to 57 µM. The procedure, abridged: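 Read-out is luminescence from luciferin produced by CYP1A2 demethylation of Luciferin-ME (100uM, at Km). Detection reagent stopped the 60 min NADPH-dependent reaction; signals were normalized to 57 uM furafylline.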
Chain of Cytochrome P450 1A2 (Homo sapiens) (P05177 whole entry, looked up): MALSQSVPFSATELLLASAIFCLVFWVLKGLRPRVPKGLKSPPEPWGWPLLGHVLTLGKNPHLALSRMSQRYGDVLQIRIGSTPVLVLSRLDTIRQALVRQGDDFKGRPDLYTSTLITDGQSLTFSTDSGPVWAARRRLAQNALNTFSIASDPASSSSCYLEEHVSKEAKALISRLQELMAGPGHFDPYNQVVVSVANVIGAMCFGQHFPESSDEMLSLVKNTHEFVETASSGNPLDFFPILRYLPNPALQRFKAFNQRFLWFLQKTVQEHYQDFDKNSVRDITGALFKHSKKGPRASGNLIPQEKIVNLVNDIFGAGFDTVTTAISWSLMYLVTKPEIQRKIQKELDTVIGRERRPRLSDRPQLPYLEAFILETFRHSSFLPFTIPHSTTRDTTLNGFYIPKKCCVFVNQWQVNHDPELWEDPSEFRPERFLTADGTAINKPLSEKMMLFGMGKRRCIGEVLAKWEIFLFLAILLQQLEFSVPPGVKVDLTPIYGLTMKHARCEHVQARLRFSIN

Experiment [4] is described as follows: NFAT Signaling Pathway (AID 444).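 Note: carbachol stimulus at about its EC50 of 1 µM final; % is set by controls: 0 for no effect and ±100 for the full control effect.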 The note with it: Jurkat NFAT-bla M1, carbachol, beta-lactamase ratio, 5 h; at 7.69 µM (top of the series) unless noted. The procedure, abridged:
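Jurkat cells with NFAT-driven β-lactamase reporter and co-expressed M1 receptor, stimulated with carbachol (final 1 uM, ~EC50), compound titration, 5 h at 37 °C. CCF4 loaded 1 h at RT; 460/530 nm ratio gave %activity and AC50.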

A short description of experiment [5]: Stat Signaling Pathway (AID 446).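 Note: ME-180 cervical cancer cells given 40 pM IL-6 alongside compound; SIE-controlled beta-lactamase reporter measured as 460/530 nm FRET emission ratio; % is set by controls: 0 for no effect and ±100 for the full control effect.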 The following applies: ME-180 SIE beta-lactamase reporter, IL-6 stimulated, 5 h; at 7.69 µM (top of the series) unless noted. The procedure, abridged:
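Compound effects on IL-6-induced STAT reporter activity were measured in ME-180 cells. After overnight culture, cells were co-treated with 40 pM IL-6 for 5 hrs before beta-lactamase substrate loading at room temperature.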

Experiment [6] has as its target Glucocorticoid receptor (Homo sapiens) (UniProt P04150). In words: GR-EFC Redistribution (AID 451; calls by dose curve; note: potency is the fitted concentration of half-maximal effect). The note with it: CHO-K1 GR-EFC translocation, beta-gal luminescence, 2 h. The procedure, abridged: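 CHO-K1 cells expressing nuclear EA and GR-ED fragments of b-gal; compounds titrated up to 46 uM final, 2 h at 37 C. GR nuclear translocation read as complemented b-gal luminescence after 1 h RT detection.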

The target in experiment [7] is Mitogen-activated protein kinase 10 (Mus musculus) (UniProt Q61831). In words: JNK3 AlphaScreen Assay (AID 530).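 Note: kinase came from lysate of stimulated human HepG2 cells; signal reports phosphorylation of biotinylated GST-cJun 1-79 at Ser73 with 10 µM ATP; % is set by controls: 0 for no effect and ±100 for the full control effect.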 The following applies: JNK3 lysate, c-Jun phosphorylation; series mostly up to 57.1 µM. The procedure, abridged:
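HepG2 lysate (IL-1b/TNFa pre-activated) + biotin-GST-cJun 1-79 + anti-pSer73 cJun; cpd titration, 15 min RT; ATP 10 uM start; Tris pH 7.6, MgCl2, DTT, vanadate; beads in EDTA buffer; AlphaScreen.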
Background: In Alpha technology, singlet oxygen from a donor bead excites a nearby acceptor bead.

The target in experiment [8] is 3',5'-cyclic-AMP phosphodiesterase 4B (Homo sapiens) (UniProt Q07343). Nature of the experiment: qHTS Assay for Inhibitors of PDE-IV (AID 607; active = well fitted activation curve with a large enough effect in the main read-out, with a control signal flat, not every such curve was filed as active; note: % of control where 0% means no effect). The following applies: HEK293 ACTOne CNG channel cells, membrane potential fluorescence; series mostly up to 22.9 µM. The procedure, abridged: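 ACTOne HEK293 cells carry a modified cAMP-gated CNG channel and express endogenous PDE4; plated 1000 cells/well, compounds up to 22.9 uM final. Membrane-potential dye fluorescence (ex 535/em 590) was read; parental cells received 10 uM forskolin + 100 uM RO 20-1724.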
Chain of 3',5'-cyclic-AMP phosphodiesterase 4B (Homo sapiens) (Q07343 whole entry, looked up): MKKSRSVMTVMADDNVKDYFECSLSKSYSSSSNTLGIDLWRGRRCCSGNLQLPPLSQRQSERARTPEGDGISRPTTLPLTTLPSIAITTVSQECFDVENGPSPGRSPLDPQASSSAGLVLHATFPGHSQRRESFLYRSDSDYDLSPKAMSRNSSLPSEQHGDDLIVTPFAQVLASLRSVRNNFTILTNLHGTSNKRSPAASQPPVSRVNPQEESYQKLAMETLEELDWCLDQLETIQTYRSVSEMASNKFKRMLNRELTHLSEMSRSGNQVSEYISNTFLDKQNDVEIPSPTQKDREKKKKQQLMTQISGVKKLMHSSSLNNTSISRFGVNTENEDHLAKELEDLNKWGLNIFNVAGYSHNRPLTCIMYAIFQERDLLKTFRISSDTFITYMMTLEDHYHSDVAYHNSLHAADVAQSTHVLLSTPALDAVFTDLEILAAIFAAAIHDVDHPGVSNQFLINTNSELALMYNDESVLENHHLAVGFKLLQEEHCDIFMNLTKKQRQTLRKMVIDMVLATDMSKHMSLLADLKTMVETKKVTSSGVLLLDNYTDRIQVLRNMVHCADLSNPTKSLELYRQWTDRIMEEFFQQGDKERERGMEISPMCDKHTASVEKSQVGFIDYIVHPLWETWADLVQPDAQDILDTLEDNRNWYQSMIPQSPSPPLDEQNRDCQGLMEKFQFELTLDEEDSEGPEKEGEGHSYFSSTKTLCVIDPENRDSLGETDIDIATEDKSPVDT

The target of experiment [9] is Cytochrome P450 3A4 (Homo sapiens) (UniProt P08684). Nature of the experiment: qHTS Assay for Activators of Cytochrome P450 3A4 (AID 885; active = well fitted curve in the direction sought with a large enough effect; an effect the other way counts as inactive or inconclusive; note: nearly all actives have a fitted effect of over 65% in size). The following applies: recombinant CYP3A4, Luciferin-PPXE luminescence, 60 min; series mostly up to 57.1 µM. The procedure, abridged: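 CYP3A4 activity: Luciferin-PPXE O-dealkylation, 25uM substrate, 200mM KPO4, RT throughout. Read-out is luciferase luminescence; higher values reflect activation.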
Chain of Cytochrome P450 3A4 (Homo sapiens) (P08684 whole entry, looked up): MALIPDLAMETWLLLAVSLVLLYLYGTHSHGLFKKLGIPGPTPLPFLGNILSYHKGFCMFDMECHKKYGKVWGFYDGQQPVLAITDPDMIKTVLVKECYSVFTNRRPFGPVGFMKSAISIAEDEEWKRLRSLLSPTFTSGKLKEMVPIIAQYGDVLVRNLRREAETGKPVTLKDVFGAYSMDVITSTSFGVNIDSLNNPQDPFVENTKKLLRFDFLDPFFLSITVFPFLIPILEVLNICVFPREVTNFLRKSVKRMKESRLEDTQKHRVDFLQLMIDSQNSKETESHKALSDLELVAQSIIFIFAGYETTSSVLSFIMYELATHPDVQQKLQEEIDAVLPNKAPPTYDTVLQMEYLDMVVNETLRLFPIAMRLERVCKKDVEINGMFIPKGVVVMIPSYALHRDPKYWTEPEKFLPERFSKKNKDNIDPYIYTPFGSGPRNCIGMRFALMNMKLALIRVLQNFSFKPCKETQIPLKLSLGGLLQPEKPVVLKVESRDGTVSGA
A general note: qHTS replaces the single test concentration by a dilution series.

The target of experiment [10] is Cytochrome P450 2D6 (Homo sapiens) (UniProt P10635). Nature of the experiment: qHTS Assay for Inhibitors and Substrates of Cytochrome P450 2D6 (AID 891; active = well fitted curve in the direction sought with a large enough effect; an effect the other way counts as inactive or inconclusive; note: potency is the fitted concentration of half-maximal effect; nearly all actives have a fitted effect of over 60% in size). The note with it: recombinant CYP2D6, luciferin-ME EGE luminescence; series mostly up to 57.1 µM. The procedure, abridged:
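Luminescent read-out of luciferin formed by 5 nM human CYP2D6 demethylating 30 uM Luciferin-ME EGE (Km level) over 60 min at room temperature after NADPH regeneration addition. Data normalized to full inhibition by 1.43 uM quinidine.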

A short description of experiment [11]: qHTS Assay for Lipid Storage Modulators (AID 1519; calls by dose curve). The note with it: Drosophila S3 cells, BODIPY lipid droplet/cell ratio, laser cytometry, cells loaded with oleic acid; for activity change, negative = inhibition: at 57.5 µM (top of the series). The procedure, abridged:
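Cells seeded at 5,000 per well were treated with compounds over a concentration series and loaded with oleic acid (400 uM, as added). Lipid droplet fluorescence (488 nm excitation, 500-530 nm channel) was read by laser-scanning cytometry and normalized to 20 uM Triacsin C.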

Experiment [12] is described as follows: Primary qHTS for small molecule stabilizers of the endoplasmic reticulum resident proteome: Secreted ER Calcium Modulated Protein (SERCaMP) assay (AID 1508630; active = well fitted curve in the direction sought with a large enough effect; an effect the other way counts as inactive or inconclusive; note: % is set by controls: 0 for no effect and ±100 for the full control effect). The following applies: SH-SY5Y GLuc-SERCaMP (Gaussia luciferase released on ER calcium loss) secretion, thapsigargin, luminescence; series mostly up to 38.4 µM. The procedure, abridged: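 The SH-SY5Y reporter protocol was run at 3 concentrations up to 38.3 uM (primary) or 11 concentrations (follow-up): 16 h compound, 100 nM thapsigargin for 4 h, then extracellular luciferase luminescence.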

The nature of experiment [13]: qHTS Assay for Identification of Small Molecule Agonists for Hypoxia Response Element Signaling Pathway (AID 914; active = well fitted activation curve with a large enough effect in the signal ratio, with a control signal flat, not every such curve was filed as active; the % refers to the signal ratio; note: % of control where 0% means no effect). The following applies: ME-180 (cervical carcinoma) HRE-bla reporter, beta-lactamase ratio, CoCl2, 17 h; activation: stronger effect = higher value. The procedure, abridged: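 A beta-lactamase reporter under hypoxia response element control in ME-180 cells served as the system. Compound titrations plus EC50 CoCl2 ran 17 h at 37 degrees Celsius; AC50 values were fitted from %Activity.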

Where [14] appears, read: measured here: cell count channel max response.
The mark [15] stands for this setting: measured here: lipid channel max response.

Records with an inconclusive call do not appear. The source made the active and inactive calls. Unless noted, calls come from the whole dose curve; as a rule, active = well fitted curve in either direction with a large enough effect (not every such curve was filed as active); inconclusive = small, poorly fitted or top-dose-only effect, or another doubt; inactive = flat fitted curve, though single readings scatter.

Chain of Glucocorticoid receptor (Homo sapiens) (P04150 whole entry, looked up, the tested form may be a part): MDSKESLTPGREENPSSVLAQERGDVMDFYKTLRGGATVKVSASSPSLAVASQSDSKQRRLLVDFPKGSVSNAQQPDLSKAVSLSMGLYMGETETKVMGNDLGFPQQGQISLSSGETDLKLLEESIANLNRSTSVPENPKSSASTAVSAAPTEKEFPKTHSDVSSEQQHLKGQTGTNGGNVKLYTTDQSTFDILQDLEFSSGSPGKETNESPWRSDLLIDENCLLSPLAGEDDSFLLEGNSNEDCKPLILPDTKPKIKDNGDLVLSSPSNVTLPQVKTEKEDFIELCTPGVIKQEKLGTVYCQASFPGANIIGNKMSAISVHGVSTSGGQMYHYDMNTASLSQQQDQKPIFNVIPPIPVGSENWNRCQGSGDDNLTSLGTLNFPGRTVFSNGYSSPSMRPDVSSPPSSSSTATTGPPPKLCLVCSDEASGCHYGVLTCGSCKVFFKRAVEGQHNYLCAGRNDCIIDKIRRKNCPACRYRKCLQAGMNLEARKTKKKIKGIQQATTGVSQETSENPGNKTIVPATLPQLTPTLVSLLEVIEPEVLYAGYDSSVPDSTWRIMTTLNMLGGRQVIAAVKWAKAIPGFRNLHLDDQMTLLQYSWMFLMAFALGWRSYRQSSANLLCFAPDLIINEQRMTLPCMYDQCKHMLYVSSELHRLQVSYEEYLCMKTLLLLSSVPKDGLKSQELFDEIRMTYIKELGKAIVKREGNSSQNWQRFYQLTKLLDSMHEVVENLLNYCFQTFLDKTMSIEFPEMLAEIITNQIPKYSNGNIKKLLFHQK
Chain of Cytochrome P450 2D6 (Homo sapiens) (P10635 whole entry, looked up): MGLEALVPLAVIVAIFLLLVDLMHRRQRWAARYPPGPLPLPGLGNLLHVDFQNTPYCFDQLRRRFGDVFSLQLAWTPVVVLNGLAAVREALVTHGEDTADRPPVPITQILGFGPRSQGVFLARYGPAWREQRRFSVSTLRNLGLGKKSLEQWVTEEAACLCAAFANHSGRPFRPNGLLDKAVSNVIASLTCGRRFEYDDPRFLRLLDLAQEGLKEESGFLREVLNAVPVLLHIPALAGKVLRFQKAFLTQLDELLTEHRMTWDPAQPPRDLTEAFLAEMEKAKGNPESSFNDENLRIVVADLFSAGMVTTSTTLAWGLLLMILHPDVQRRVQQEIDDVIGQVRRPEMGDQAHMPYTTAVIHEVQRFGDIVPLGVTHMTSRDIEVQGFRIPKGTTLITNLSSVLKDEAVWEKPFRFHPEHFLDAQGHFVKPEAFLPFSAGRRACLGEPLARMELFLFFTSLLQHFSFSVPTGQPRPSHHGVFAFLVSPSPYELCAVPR

Take `CC(C)CN1CC[C@@]2(CCCN(C(=O)c3csnn3)C2)C1`: the values for the Potency in experiment [1], in [6] and in [10] were > 11.4 µM (inactive), > 46 µM (inactive) and 0.501 µM (active), respectively. Further, the activity change, negative = inhibition in [2] was -0.149% (inactive); in [4], -1.84% (inactive); in experiment [11], 1.65% (inactive). Further, the Potency result in experiment [3], in [8], in [9] and in [12] was “inactive” throughout. Besides, the activity, negative = inhibition in experiment [5] is 5.64% (inactive). The molecule was called inactive in experiment [7]. The figures for the max response in experiment [11] (setting [14]) and in experiment [11] (setting [15]) were -1.75% and 2.01%, respectively.

Regarding `O=C(Nc1cccc(F)c1)N1CC[C@@]2(CCCNC2)C1`, the Potency was > 11.4 µM (inactive) in [1] and > 46 µM (inactive) in [6]. Further, the activity change, negative = inhibition was 2.44% (inactive) in experiment [2], -0.699% (inactive) in experiment [4] and 3.99% (inactive) in experiment [11]. Also, the Potency result in experiment [3], in [8], in [9] and in experiment [12] was “inactive” each time. Further, the activity, negative = inhibition in experiment [5] was -0.756% (inactive). Moreover, the outcome in experiment [7] was inactive. For the same molecule, the activation in experiment [13] is 0.832% (inactive). The max response is -1.25% in experiment [11] (setting [14]) and 6.61% in experiment [11] (setting [15]).

`COc1ccc(C(=O)N2CCC3(CCN(C)CC3)CC2)cc1`: the Potency in experiment [1] was > 11.4 µM (inactive); in experiment [6], > 46 µM (inactive). Besides, the activity change, negative = inhibition in experiment [2] was -25.4% (inactive); in experiment [4], -8.24% (inactive); in experiment [11], 3.67% (inactive). Besides, the Potency result in experiment [3], in experiment [8] and in [12] was “inactive” throughout. The activity, negative = inhibition in experiment [5] was 2.9% (inactive). In addition, in experiment [7], the outcome was inactive. Further, the activation in experiment [13] is 5.39% (inactive). The max response in experiment [11] (setting [14]) is 8.31%; in experiment [11] (setting [15]) it was 12.9%.

Regarding `N#Cc1ccc(CN2CCCC3(CCN(C(=O)c4cccc(F)c4)CC3)C2)cc1`, the Potency was > 11.4 µM (inactive) in experiment [1] and > 46 µM (inactive) in experiment [6]. The values for the activity change, negative = inhibition in [2], in experiment [4] and in [11] were 19.4% (inactive), -65.7% (active) and 2.12% (inactive), respectively. Besides, the Potency entry in experiment [3], in experiment [8], in experiment [9] and in experiment [12] was “inactive” in each case. In addition, the activity, negative = inhibition in experiment [5] was -5.26% (inactive). In addition, the molecule was classed as inactive in [7]. In addition, the activation in [13] was -15.7% (inactive). Also, the max response came to 15% in [11] (setting [14]) and 19.8% in experiment [11] (setting [15]).

Regarding `CC(C)CN1CC[C@@]2(CCCN(C(=O)c3cnccn3)C2)C1`, the Potency in experiment [1] is > 11.4 µM (inactive); in [6], > 46 µM (inactive). The figures for the activity change, negative = inhibition in [2], in [4] and in experiment [11] were 6.22% (inactive), 13.6% (inactive) and 3.32% (inactive), respectively. Further, the Potency result in experiment [3], in [8], in [9] and in experiment [12] was “inactive” throughout. The activity, negative = inhibition in experiment [5] was 4.96% (inactive). In addition, in experiment [7], the outcome was inactive. Also, in [13], the activation was -0.465% (inactive). The max response in [11] (setting [14]) came out at 15.7%; in experiment [11] (setting [15]) it was 22.3%.

Turning to `CC(=O)N1CCC[C@@]2(CCN(c3ccncc3)C2)C1`, the Potency in experiment [1] is > 11.4 µM (inactive); in experiment [6] it was > 46 µM (inactive). In addition, the activity change, negative = inhibition was 2.82% (inactive) in [2], 3.22% (inactive) in experiment [4] and 2.25% (inactive) in [11]. Besides, the Potency result in experiment [3], in experiment [8], in [9] and in experiment [12] was “inactive” in each case. The activity, negative = inhibition in experiment [5] was -0.448% (inactive). In [7], the outcome was inactive. Also, the max response was 8.59% in experiment [11] (setting [14]) and 14.8% in experiment [11] (setting [15]).

The values are drawn from PubChem BioAssay (NCATS).
